Experimental data reported in PubChem BioAssay (Tox21).
Records with an inconclusive call do not appear. Active and inactive are the calls of the source. Calls come from the whole dose curve.

How the values were obtained:
[1] = molecular target: Acetylcholinesterase (Homo sapiens) (UniProt P22303); assay: Acetylcholinesterase (AChE) small molecule antagonists: colormetric cell-based qHTS assay (AID 1347395); note: nearly all actives have a fitted effect of over 30% in size
Method in brief: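 AChE inhibition read colorimetrically via DTNB–thiocholine in SH-SY5Y cells. Compound 30 min, substrate 90 min, both 37 C.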

[2] = molecular target: Acetylcholinesterase (Homo sapiens) (UniProt P22303); assay: Acetylcholinesterase (AChE) small molecule antagonists: enzyme-based qHTS assay (AID 1347397); conditions: Potency: AChE enzyme activity inhibition; outcome: AChE enzyme activity inhibition; note: nearly all actives have a fitted effect of over 55% in size
Method in brief: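 Recombinant human AChE (50 mU/mL) preincubated with compound 30 min at room temperature; acetylthiocholine plus DTNB then added, and thiocholine formation read colorimetrically after 10 min at room temperature. DMSO served as vehicle control.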

[3] = molecular target: Acetylcholinesterase (Homo sapiens) (UniProt P22303); assay: Acetylcholinesterase (AChE) small molecule antagonists: fluorescence cell-based qHTS assay (AID 1347398); conditions: Potency: AChE activity; outcome: AChE activity; note: nearly all actives have a fitted effect of over 50% in size
Method in brief: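 SH-SY5Y cells (2000/well), attached overnight, incubated with compound 30 min at 37 C. Acetylthiocholine plus Thiolite Green then added for 40 min at room temperature. Thiocholine fluorescence (Ex/Em 490/520 nm) reports cellular AChE activity.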

[4] = molecular target: Acetylcholinesterase (Homo sapiens) (UniProt P22303); assay: Acetylcholinesterase (AChE) small molecule antagonists: enzyme-based qHTS assay with human liver microsomes (AID 1347399); conditions: Potency: qHTS inhibition; outcome: qHTS inhibition; note: nearly all actives have a fitted effect of over 60% in size
Method in brief: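 Recombinant human AChE (50 mU/mL in the enzyme mix) and human liver microsomes (0.25 mg/mL final) were preincubated with compound and NADPH (0.25 mg/mL final) for 30 min at 37 C. Acetylthiocholine/DTNB was then added; thiocholine was read colorimetrically after 10 min at room temperature.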
% is set by controls: 0 for no effect and ±100 for the full control effect.

Sequence of Acetylcholinesterase (Homo sapiens) (P22303 whole entry, looked up): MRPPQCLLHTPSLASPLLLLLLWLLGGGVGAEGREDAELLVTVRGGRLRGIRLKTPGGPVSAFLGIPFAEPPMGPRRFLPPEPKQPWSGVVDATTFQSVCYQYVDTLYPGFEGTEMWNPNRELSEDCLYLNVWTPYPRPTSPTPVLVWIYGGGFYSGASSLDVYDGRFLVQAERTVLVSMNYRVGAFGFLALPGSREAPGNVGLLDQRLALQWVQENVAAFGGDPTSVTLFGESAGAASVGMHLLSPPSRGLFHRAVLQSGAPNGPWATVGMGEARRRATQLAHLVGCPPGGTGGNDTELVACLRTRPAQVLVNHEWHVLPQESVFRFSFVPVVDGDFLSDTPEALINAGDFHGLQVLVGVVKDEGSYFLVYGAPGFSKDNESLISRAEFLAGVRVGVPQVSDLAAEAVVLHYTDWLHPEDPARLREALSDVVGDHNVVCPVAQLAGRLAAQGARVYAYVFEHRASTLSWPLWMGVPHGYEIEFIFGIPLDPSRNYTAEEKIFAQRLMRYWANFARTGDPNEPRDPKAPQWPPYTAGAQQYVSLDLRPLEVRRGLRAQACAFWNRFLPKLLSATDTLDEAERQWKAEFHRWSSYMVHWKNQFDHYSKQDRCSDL

C=CCCCCCCCCCCCCCC
inactive: activity, negative = inhibition [1] 0.819% [at 23.6 µM] | activity change, negative = inhibition [2] 0.291% [at 23.6 µM] | activity change, negative = inhibition [3] 5.43% [at 23.8 µM] | activity change, negative = inhibition [4] -1.13% [at 23.6 µM]

O=C(CCS)OCC(COC(=O)CCS)(COC(=O)CCS)COC(=O)CCS
inactive: Potency [1] | Potency [2] | Potency [3] | Potency [4]

O=C1c2ccccc2-c2ccccc21
inactive: Potency [1] | Potency [2] | Potency [3] | Potency [4]

O=C1c2ccccc2C(=O)c2cc(Cl)ccc21
inactive: activity, negative = inhibition [1] -0.634% [at 10.5 µM] | activity change, negative = inhibition [2] -1.23% [at 10.5 µM] | activity change, negative = inhibition [3] 0% [at 10.5 µM] | activity change, negative = inhibition [4] 0.0166% [at 10.5 µM]

C[C@H](CCC(=O)O)[C@H]1CC[C@H]2[C@@H]3C(=O)C[C@@H]4CC(=O)CC[C@]4(C)[C@H]3CC(=O)[C@]12C
inactive: Potency [1] | Potency [2] | Potency [3] | Potency [4]

O/N=C/C=N/O
inactive: Potency [1] | Potency [2] | Potency [3] | Potency [4]

NCCC(O)(P(=O)(O)O)P(=O)(O)O
inactive: Potency [1] | Potency [2] | Potency [3] | Potency [4]

CC/C=C\C/C=C\C/C=C\CCCCCCCC(=O)OC
inactive: Potency [1] | Potency [2] | Potency [3] | Potency [4]

O=C(CCCl)NCCc1ccccc1
inactive: Potency [1] | Potency [2] | Potency [3] | Potency [4]

CCN(Cc1cccc(S(=O)(=O)O)c1)c1ccc(C(=C2C=CC(=[N+](CC)Cc3cccc(S(=O)(=O)O)c3)C=C2)c2ccc(O)cc2S(=O)(=O)[O-])cc1
inactive: Potency [1] | Potency [2] | Potency [3] | Potency [4]

FC(F)(F)C(F)(F)C(F)(F)C(F)(F)C(F)(F)C(F)(F)CCI
inactive: Potency [1] | Potency [2] | Potency [3] | Potency [4]

C#C[C@]1(O)CC[C@H]2[C@@H]3CCc4cc(OC5CCCC5)ccc4[C@H]3CC[C@@]21C
inactive: Potency [1] | Potency [2] | Potency [3] | Potency [4]

CCCCOCCCC
inactive: Potency [1] | Potency [2] | Potency [3] | Potency [4]

CC(C)C1CCC(C(=O)N[C@H](Cc2ccccc2)C(=O)O)CC1 (some centres undefined)
inactive: Potency [1] | Potency [2] | Potency [3] | Potency [4]

CC(C)CCCO
inactive: Potency [1] | Potency [2] | Potency [3] | Potency [4]

Cc1nc(-c2ccc3c(c2)CCN(CCC2CCC(NC(=O)/C=C/c4ccc(F)cc4)CC2)CC3)no1 (centres undefined)
inactive: Potency [1] | Potency [2] | Potency [3] | Potency [4]

O=C(c1ccco1)N1CCNCC1
inactive: Potency [1] | Potency [2] | Potency [3] | Potency [4]

COC(OC)(C(=O)c1ccccc1)c1ccccc1
inactive: Potency [1] | Potency [2] | Potency [3] | Potency [4]

c1ccc(CNCc2ccccc2)cc1
inactive: Potency [1] | Potency [2] | Potency [3] | Potency [4]

CCCCCCCCCCCCOC(C)=O
inactive: Potency [1] | Potency [2] | Potency [3] | Potency [4]

CCNC(=O)NCc1cccc(Cl)c1
inactive: Potency [1] | Potency [2] | Potency [3] | Potency [4]

CCCCCCCCCCCCCOP(=O)(O)O
inactive: Potency [1] | Potency [2] | Potency [3] | Potency [4]

CC(CC(=O)Cl)CC(C)(C)C (centres undefined)
inactive: Potency [1] | Potency [2] | Potency [3] | Potency [4]

NS(=O)(=O)c1cc(C2(O)NC(=O)c3ccccc32)ccc1Cl (centres undefined)
inactive: Potency [1] | Potency [2] | Potency [3] | Potency [4]

CCOC(=O)c1ncn2c1CN(C)C(=O)c1cc(F)ccc1-2
inactive: Potency [1] | Potency [2] | Potency [3] | Potency [4]

NNC(=O)CCCCC(=O)NN
inactive: Potency [1] | Potency [2] | Potency [3] | Potency [4]

CC(C)(C)c1ccc(OC(=O)c2ccccc2O)cc1
inactive: Potency [1] | Potency [2] | Potency [3] | Potency [4]

CCCCCCCCCCCCCCC[C@H](O)[C@@H](N)CO
inactive: Potency [1] | Potency [2] | Potency [3] | Potency [4]

O=C(N[C@H](CO)[C@H](O)c1ccc([N+](=O)[O-])cc1)C(Cl)Cl
inactive: Potency [1] | Potency [2] | Potency [3] | Potency [4]

CCOCCOC(=O)/C=C/c1ccc(OC)cc1
inactive: Potency [1] | Potency [2] | Potency [3] | Potency [4]

C#CC(O)CCCCC (centres undefined)
inactive: Potency [1] | Potency [2] | Potency [3] | Potency [4]

CC1CCC(=O)C1=O (centres undefined)
inactive: Potency [1] | Potency [2] | Potency [3] | Potency [4]

CCC(C)S (centres undefined)
inactive: activity, negative = inhibition [1] 1.56% [at 4.07 µM] | activity change, negative = inhibition [2] 0.922% [at 4.07 µM] | activity change, negative = inhibition [3] 4.18% [at 3.98 µM] | activity change, negative = inhibition [4] -0.581% [at 4.07 µM]

O=C(O)CCCc1ccccc1
inactive: Potency [1] | Potency [2] | Potency [3] | Potency [4]

CC1(C)O[C@@H]2C[C@H]3[C@@H]4CCC5=CC(=O)CC[C@]5(C)[C@@]4(F)[C@@H](O)C[C@]3(C)[C@]2(C(=O)CCl)O1
inactive: Potency [1] | Potency [2] | Potency [3] | Potency [4]

C1=CCC2CC=CC2C1 (centres undefined)
inactive: Potency [1] | Potency [2] | Potency [3] | Potency [4]

CC(C)=CCCC(C)C=O (centres undefined)
inactive: Potency [1] | Potency [2] | Potency [3] | Potency [4]

CCCCCCCCCCCCCCCC(=O)OC/C=C(C)/C=C/C=C(C)/C=C/C1=C(C)CCCC1(C)C
inactive: Potency [1] | Potency [2] | Potency [3] | Potency [4]

CCCCCCOC(=O)CCC
inactive: Potency [1] | Potency [2] | Potency [3] | Potency [4]

CCCCCCCCCC(=O)N(C)C
inactive: Potency [1] | Potency [2] | Potency [3] | Potency [4]

CC(=O)OCC(=O)[C@@]1(OC(C)=O)[C@@H](C)C[C@H]2[C@@H]3C[C@H](F)C4=CC(=O)C=C[C@]4(C)[C@@]3(F)[C@@H](O)C[C@@]21C
inactive: Potency [1] | Potency [2] | Potency [3] | Potency [4]
